# Results filed as inconclusive are left out. Active and inactive are the calls of the source. Unless noted, calls follow the shape of the dose curve; as a rule, active = well fitted curve in the direction sought with a large enough effect; inconclusive = small, poorly fitted or top-dose-only effect, or another doubt; inactive = no such curve, though single readings can be large; an effect the other way counts as inactive or inconclusive.
# Tests used:
# [1] = target: Cytochrome P450 2D6 (Homo sapiens) (UniProt P10635); experiment: Cytochrome P450 family 2 subfamily D member 6 (CYP2D6) small molecule antagonists: luciferase biochemical (cell-free) qHTS assay (AID 1645840; active = well fitted curve in the direction sought with a large enough effect in the repeat runs; an effect the other way counts as inactive or inconclusive; also: nearly all actives have a fitted effect of over 55% in size; also: potency is read from the fitted curve at half-maximal effect; as to activity change, negative = inhibition: % is scaled to controls: 0 for no effect and ±100 for the full control effect)
# Cytochrome P450 2D6 (Homo sapiens), sequence (P10635 whole entry, looked up): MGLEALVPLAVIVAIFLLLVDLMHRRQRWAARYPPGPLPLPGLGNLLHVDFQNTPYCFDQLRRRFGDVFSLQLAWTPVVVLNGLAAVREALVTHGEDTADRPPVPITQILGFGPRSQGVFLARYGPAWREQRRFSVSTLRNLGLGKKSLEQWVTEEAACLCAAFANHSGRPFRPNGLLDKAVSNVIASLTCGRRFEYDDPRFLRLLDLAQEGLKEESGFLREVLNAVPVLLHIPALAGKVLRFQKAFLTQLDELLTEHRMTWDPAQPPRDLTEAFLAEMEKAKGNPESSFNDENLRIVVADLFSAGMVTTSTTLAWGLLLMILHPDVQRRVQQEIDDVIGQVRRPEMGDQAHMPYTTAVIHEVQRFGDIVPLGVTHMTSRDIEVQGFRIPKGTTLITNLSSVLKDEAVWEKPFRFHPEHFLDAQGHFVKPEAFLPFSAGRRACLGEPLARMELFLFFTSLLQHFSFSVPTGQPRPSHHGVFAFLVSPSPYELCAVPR
# In short: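 P450-Glo CYP2D6 system: proluciferin substrate converted by enzyme to luciferin, read by luminescence proportional to activity. Enzyme-substrate mix with compound 10 min at room temperature, then NADPH regeneration 1 h before detection reagent.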
# [2] = target: Cytochrome P450 2C9 (Homo sapiens) (UniProt P11712); experiment: Cytochrome P450 family 2 subfamily C member 9 (CYP2C9) small molecule antagonists: luciferase biochemical (cell-free) qHTS assay (AID 1645842; active = well fitted curve in the direction sought with a large enough effect in the repeat runs; an effect the other way counts as inactive or inconclusive; also: potency is read from the fitted curve at half-maximal effect; nearly all actives have a fitted effect of over 55% in size)
# Cytochrome P450 2C9 (Homo sapiens), sequence (P11712 whole entry, looked up): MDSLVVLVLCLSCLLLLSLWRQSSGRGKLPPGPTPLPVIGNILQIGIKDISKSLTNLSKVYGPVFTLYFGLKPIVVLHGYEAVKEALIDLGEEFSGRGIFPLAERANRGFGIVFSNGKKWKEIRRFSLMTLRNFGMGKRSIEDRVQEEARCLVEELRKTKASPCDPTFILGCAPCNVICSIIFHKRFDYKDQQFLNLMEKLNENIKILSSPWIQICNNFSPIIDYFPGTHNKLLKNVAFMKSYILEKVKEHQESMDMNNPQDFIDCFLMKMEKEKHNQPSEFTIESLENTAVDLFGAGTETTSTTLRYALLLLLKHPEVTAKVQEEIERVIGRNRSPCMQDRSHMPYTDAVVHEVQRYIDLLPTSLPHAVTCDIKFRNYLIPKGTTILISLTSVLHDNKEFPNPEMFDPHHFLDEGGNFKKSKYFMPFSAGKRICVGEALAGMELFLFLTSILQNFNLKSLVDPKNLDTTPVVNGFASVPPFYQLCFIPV
# In short: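 P450-Glo CYP2C9 system: proluciferin substrate with enzyme in mix containing 0.4% BSA, 10 min at room temperature, then NADPH regeneration solution added and incubated 1 h at 37C. Detection reagent stopped reaction; luminescence read after 20 min as RLU.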
# [3] = qHTS drug screen for cell cycle checkpoint inhibitors in PARPi-resistant BRCA-mutant ovarian cancer cell lines. (AID 1963452; calls by dose curve); conditions: PEO1/OlaR viability, CellTiter-Glo luminescence, 96 h, stronger effect = lower value
# In short: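 PEO1, PEO4 and PEO1/OlaR ovarian cancer cells, 600 per well, exposed 96 h at 37C to a dilution series. Viability read by CellTiter-Glo luminescence, normalized to DMSO and empty wells; activity summarized as Z-AUC.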
# HaCat = experiment: Cytotoxic Profiling of Annotated Libraries Using Quantitative High-Throughput Screening (AID 1296008); conditions: Five cell lines viability, CellTiter-Glo ATP luminescence, 48-72 h; max response: stronger effect = lower value; also: nearly all actives have a fitted effect of over 60% in size; also: potency is read from the fitted curve at half-maximal effect; as to max response: % is scaled to controls: 0 for no effect and ±100 for the full control effect
# In short: (§1)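 Compounds were pin-transferred onto cells and incubated 48 or 72 hr at 37 degree Celsius, 95% humidity. CellTiter-Glo was added, plates sat 10 min at room temperature, then ATP-coupled luminescence was imaged as the viability read-out.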
# CAOV3 = experiment: Primary qHTS to identify gynecologic anti-cancer compounds using libraries of approved drugs and bioactive compounds (AID 1345084); conditions: Gynecologic cancer cell panel viability, ATPlite luminescence, 48 h; series mostly up to 57.5 µM; also: nearly all actives have a fitted effect of over 55% in size; also: potency is read from the fitted curve at half-maximal effect
# In short: (§2)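 Cells, 1,000 per well, were allowed to settle for 16 h at 37 C before compound addition. Five concentrations were tested for 48 h, and viability was read by ATPlite luminescence after 15 min at room temperature.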
# [4] = tested on: Zika virus NS2B-NS3 protease (linked construct); experiment: Confirmatory screen NINDS AMC qHTS for Zika virus inhibitors (AID 1347152); also: potency is read from the fitted curve at half-maximal effect; nearly all actives have a fitted effect of over 70% in size
# In short: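 Linked NS2B-NS3 1 nM, Tris pH 8.0/0.01% Tween 20; cpd 15 min RT dark; + Nle-KRR-AMC 10 µM (Km 18.3 µM); read 0 and 15 min, 340/450 nm; %inh vs controls, 4-param Hill.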
# [5] = Tertiary RLuc qRT-PCR qHTS assay for Zika virus inhibitors (AID 1347169)
# In short: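 Luminescence read-out: live-cell Renilla luciferase substrate applied to infected Vero cells, signal measured after 1-1.5 hrs. Cells had received compound before ZIKV-RLuc (Cambodian strain, MOI 1-2) infection and were incubated 48-72 hrs at 37 degrees C.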
# [6] = target: Catechol O-methyltransferase (Homo sapiens) (UniProt P21964); experiment: Confirmatory Screen for Target Class Profiling of Small Molecule Inhibitors of Methyltransferases (AID 1745852); conditions: MTase-Glo luminescence, SAH detection, recombinant enzyme; measured here: COMT max response; stronger effect = lower value; as to activity change, negative = inhibition: % is scaled to controls: 0 for no effect and ±100 for the full control effect
# Catechol O-methyltransferase (Homo sapiens), sequence (P21964 whole entry, looked up): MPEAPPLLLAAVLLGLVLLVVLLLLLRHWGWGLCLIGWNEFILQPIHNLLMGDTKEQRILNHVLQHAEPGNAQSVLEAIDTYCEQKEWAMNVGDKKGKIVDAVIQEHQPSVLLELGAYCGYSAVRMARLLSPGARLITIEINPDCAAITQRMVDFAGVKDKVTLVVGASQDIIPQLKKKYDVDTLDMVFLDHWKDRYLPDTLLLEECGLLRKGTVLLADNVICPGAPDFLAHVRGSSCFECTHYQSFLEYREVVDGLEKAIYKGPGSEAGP
# [7] = target: Guanidinoacetate N-methyltransferase (Homo sapiens) (UniProt Q14353); experiment: as above; conditions: activity change, negative = inhibition: at 57.3 µM (top of the series) unless noted
# [8] = target: Nicotinamide N-methyltransferase (Homo sapiens) (UniProt P40261); experiment: as above; conditions: MTase-Glo luminescence, SAH detection, recombinant enzyme; measured here: NNMT max response; stronger effect = lower value
# Nicotinamide N-methyltransferase (Homo sapiens), sequence (P40261 whole entry, looked up): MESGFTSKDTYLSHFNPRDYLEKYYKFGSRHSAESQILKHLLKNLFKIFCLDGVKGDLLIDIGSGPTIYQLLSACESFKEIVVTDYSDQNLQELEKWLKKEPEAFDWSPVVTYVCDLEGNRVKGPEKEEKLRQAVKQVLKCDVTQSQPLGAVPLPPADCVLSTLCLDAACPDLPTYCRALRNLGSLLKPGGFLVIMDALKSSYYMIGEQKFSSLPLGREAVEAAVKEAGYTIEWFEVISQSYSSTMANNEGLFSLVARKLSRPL
# [9] = target: Phenylethanolamine N-methyltransferase (Homo sapiens) (UniProt P11086); experiment: as above; conditions: MTase-Glo luminescence, SAH detection, recombinant enzyme; measured here: PNMT max response; stronger effect = lower value
# Phenylethanolamine N-methyltransferase (Homo sapiens), sequence (P11086 whole entry, looked up): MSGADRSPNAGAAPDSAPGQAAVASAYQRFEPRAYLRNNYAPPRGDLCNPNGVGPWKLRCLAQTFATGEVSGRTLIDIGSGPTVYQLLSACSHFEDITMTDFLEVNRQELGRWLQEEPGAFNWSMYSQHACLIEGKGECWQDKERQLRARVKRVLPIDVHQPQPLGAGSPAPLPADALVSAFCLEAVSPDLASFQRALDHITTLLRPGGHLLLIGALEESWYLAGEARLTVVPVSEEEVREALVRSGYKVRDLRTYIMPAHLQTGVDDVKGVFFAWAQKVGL
# [10] = Primary redox qHTS assay for identification of artifact compounds. (AID 1845223);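 also: 0% = DMSO and 100% = reference compound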
# In short: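 Redox-cycling detection via DTT (250 uM final) oxidation coupled to Amplex Red (25 uM)/HRP (250 mU/mL) in HBSS. 15 min preincubation plus 30 min after DTT, room temperature. Ex/Em 525/598 nm; 4-parameter Hill fit against DMSO and 10 uM DA3003.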
# SKOV3 = experiment: Primary qHTS to identify gynecologic anti-cancer compounds using libraries of approved drugs and bioactive compounds (AID 1345084); conditions: Gynecologic cancer cell panel viability, ATPlite luminescence, 48 h; series mostly up to 57.5 µM; also: nearly all actives have a fitted effect of over 55% in size; also: potency is read from the fitted curve at half-maximal effect
# In short: as §2
# [11] = qHTS to identify inhibitors of the type 1 interferon - major histocompatibility complex class I in skeletal muscle: primary screen against the NCATS Mechanism Interrogation Plate v5.0 (MIPE) Libary (AID 1347411);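 also: plate controls were vehicle for no effect and reference inhibitor for full effect; nearly all actives have a fitted effect of over 65% in size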
# In short: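 Seed engineered human myoblasts (HLA-B HiBit) in medium without dexamethasone containing 4 ng/ml IFN-beta; after 1 hr add compound titrations (top 46 uM final). Incubate 24 hrs at 37 C, lyse 10 min with HiBiT reagent, read luminescence.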
# NIH3T3 = experiment: Cytotoxic Profiling of Annotated Libraries Using Quantitative High-Throughput Screening (AID 1296008); conditions: Five cell lines viability, CellTiter-Glo ATP luminescence, 48-72 h; max response: stronger effect = lower value; also: nearly all actives have a fitted effect of over 60% in size; also: potency is read from the fitted curve at half-maximal effect; as to max response: % is scaled to controls: 0 for no effect and ±100 for the full control effect
# In short: as §1
# [12] = P-glycoprotein substrates identified in KB-8-5-11 adenocarcinoma cell line, qHTS therapeutic library screen (AID 1346987); also: potency is read from the fitted curve at half-maximal effect; nearly all actives have a fitted effect of over 65% in size
# In short: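 Luminescence from CellTiter-Glo, read 5 min after addition, quantified survival of KB-8-5-11 (P-gp-overexpressing) cells exposed to compounds for 72 h. AC50 was derived from concentration-response curves.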
# [13] = measured here: PEO1 parental Z-AUC
smiles,measurement,setting,value
CNC(=O)c1cccc2cc(Oc3ccnc4cc(OCC5(N)CC5)c(OC)cc34)ccc12,Potency,[1],inactive
same,Potency,[2],7.56 µM (active)
same,Z-AUC,[3],0.323 (inactive)
same,Z-AUC,[3]; [13],0.465
same,Z-AUC,[3]; measured here: PEO4 Z-AUC,0.47
same,outcome,HaCat,inactive
same,Potency,CAOV3,inactive
CC1CCN(C(c2ccc(F)cc2)c2ccc(C(C)C(=O)O)cc2-c2ccc(C(F)(F)F)cc2)CC1 (stereo not drawn),Potency,[4],13.9 µM (active)
same,Potency,[5],6.58 µM (active)
same,Potency,[2],9.52 µM (active)
same,activity,[6],4.19%
same,"activity change, negative = inhibition",[7],0%
same,activity,[8],-58.6%
same,activity,[9],4.79%
same,Potency,[10],inactive
same,max response,HaCat,1.13% (inactive)
same,Potency,CAOV3,inactive
same,Potency,SKOV3,inactive
Cc1ccc(C(=O)N2CCN(c3ccc([N+](=O)[O-])cc3)CC2)cc1Cl,Potency,[2],16.9 µM (active)
same,max response,HaCat,-12.6% (inactive)
same,Potency,SKOV3,inactive
COc1cc2ncnc(Nc3ccc(Oc4ccccc4)cc3)c2cc1OC,Potency,[1],19 µM (active)
same,Potency,[2],16.9 µM (active)
same,Potency,HaCat,7.31 µM (active)
same,Potency,CAOV3,31.6 µM (active)
same,Potency,SKOV3,28.2 µM (active)
COc1cc([C@@H](CC(=O)O)c2ccc(C)c(CN3C[C@@H](C)Oc4ccccc4S3(=O)=O)c2)cc2nnn(C)c12,Potency,[11],inactive
same,Z-AUC,[3],1.24 (inactive)
same,Z-AUC,[3]; [13],0.171
same,Z-AUC,[3]; measured here: PEO4 Z-AUC,-0.282
same,max response,HaCat,-8.19% (inactive)
same,max response,NIH3T3,3.5% (inactive)
C=C1/C(=C/C=C2\CCC[C@]3(C)[C@@H]([C@H](C)/C=C/C(=O)C4CC4)CC[C@@H]23)C[C@@H](O)C[C@@H]1O,outcome,HaCat,inactive
same,Potency,CAOV3,inactive
same,Potency,SKOV3,inactive
CC1(C)CC23[C@@H]4CC(=O)[C@@H]2COC(=O)[C@@H]3CC[C@H]41,Potency,[10],inactive
same,max response,HaCat,-1.08% (inactive)
same,Potency,CAOV3,inactive
N#CCC(C1CCCC1)n1cc(-c2ncnc3[nH]ccc23)cn1 (stereo not drawn),Potency,[1],inactive
same,Potency,[2],15.1 µM (active)
same,Potency,[10],inactive
same,outcome,HaCat,inactive
same,Potency,CAOV3,inactive
same,Potency,SKOV3,inactive
CCC(C)n1cc(C)c2c(C(=O)NCc3c(C)cc(C)[nH]c3=O)cc(-c3ccc(N4CCNCC4)nc3)cc21 (stereo not drawn),Potency,[2],2.13 µM (active)
same,Potency,[10],inactive
same,outcome,HaCat,inactive
same,Potency,SKOV3,inactive
CN(CCCNC(=O)c1ccc2nc3c(c(Cl)c2c1)CCCC3)Cc1ccccc1,Potency,[2],15.1 µM (active)
same,Potency,[10],inactive
same,max response,HaCat,1.7% (inactive)
same,Potency,CAOV3,inactive
same,Potency,SKOV3,inactive
O=C(Nc1ccc(F)cc1)N1CCc2ccccc2C1c1ccc(C(F)(F)F)cc1 (stereo not drawn),Potency,[12],20.6 µM (active)
same,Potency,[1],9.52 µM (active)
same,Potency,[2],5.35 µM (active)
same,Potency,[10],inactive
same,Potency,HaCat,14.6 µM (active)
same,Potency,CAOV3,inactive
CC/C(=C(\c1ccc(O)cc1)c1ccc(OCCNC)cc1)c1ccccc1,Potency,[10],inactive
same,outcome,HaCat,inactive
same,Potency,CAOV3,inactive
same,Potency,SKOV3,inactive
